Among the test systems are NCI-H23 lung; NCI-H226 lung; NCI-H322M lung; HOP-62 NSCLC; NCI-H460 lung; HOP-92 NSCLC; NCI-H522 lung; A549/ATCC NSCLC; 786-0 renal; COLO 205 colon.
What all share (test): NCI-60 one-dose screen, 48 h (100 = growth as untreated, 0 = no growth, -100 = all killed)
What all share (details): 10 µM unless noted

The panel holds about 83,000 compounds, 20% with a hit somewhere; the sample as a whole holds those more often.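 Single-concentration screen, 48 h exposure, 96-well plates. Endpoint: percent growth. Below 10 = active.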 A number with no mark means an inactive call. Active and inactive are the calls of the source.

As for `COc1cc2nc(N3CCCC3)nc(Nc3ccccc3)c2cc1OC`, the growth was 2.6% (active) in the assay with NCI-H23 lung; 29.2% with NCI-H226 lung; 19.3% in the assay on NCI-H322M lung; 16.3% with HOP-62 NSCLC; -42.1% (active) in the assay with NCI-H460 lung; -25.9% (active) with HOP-92 NSCLC. In addition, the growth with NCI-H522 lung was -53% (active); with A549/ATCC NSCLC, -39.8% (active); with 786-0 renal it was -90.5% (active); in the assay on COLO 205 colon, -84.1% (active).

On to `C#CC(F)(F)[C@]1(O)CC[C@H]2[C@@H]3CCC4=CC(=O)CCC4=C3[C@@H](c3ccc(C4CC4)cc3)C[C@@]21C`, for which the growth with NCI-H23 lung is -53.3% (active); with NCI-H226 lung, 63.3%; in the assay on NCI-H322M lung, 88.4%; in the assay on HOP-62 NSCLC, 9.06% (active); with NCI-H460 lung, 57.1%; in the assay with HOP-92 NSCLC, -60.2% (active). Further, the growth in the assay on NCI-H522 lung is -70.1% (active); in the assay on A549/ATCC NSCLC, 11.5%; in the assay with 786-0 renal it was -77.3% (active); with COLO 205 colon, 29.5%.

As to `CN(C)CCN1C(=O)c2cccc3c(N)ccc(c23)C1=O`, the growth in the assay with NCI-H23 lung was 44.3%; in the assay with NCI-H226 lung, 23.9%; in the assay on NCI-H322M lung, 58.5%; in the assay on HOP-62 NSCLC, 58.1%; in the assay with NCI-H460 lung it was -5.38% (active); in the assay on HOP-92 NSCLC, 19.9%. The growth is 7.81% (active) in the assay with NCI-H522 lung, 6.47% (active) in the assay with A549/ATCC NSCLC, 36.9% with 786-0 renal and 8.15% (active) with COLO 205 colon.

As to `Cc1cc(C)nc(SC2=C(Nc3cccc(Cl)c3C)C(=O)N(Cc3ccccc3)C2=O)n1`, the growth was 58.9% [30 µM] with NCI-H23 lung; 69.2% [30 µM] in the assay with NCI-H226 lung; 63.5% [30 µM] with NCI-H322M lung; 73% [30 µM] in the assay on HOP-62 NSCLC; 44% [30 µM] with NCI-H460 lung; 14.4% [30 µM] with HOP-92 NSCLC. Further, the growth in the assay with NCI-H522 lung was 51.3% [30 µM]; in the assay on A549/ATCC NSCLC, 27.3% [30 µM]; in the assay on 786-0 renal, 61.8% [30 µM]; in the assay with COLO 205 colon it was 70.3% [30 µM].

`O=c1c2c3c(sc2nc(N/N=C/c2cn(-c4ccccc4)nc2-c2ccc(Cl)cc2)n1Cc1ccccc1)CCCC3`: the growth was 106% in the assay on NCI-H23 lung; 102% with NCI-H226 lung; 111% in the assay with NCI-H322M lung; 98.5% in the assay with HOP-62 NSCLC; 97.7% in the assay on NCI-H460 lung; 74.2% in the assay with HOP-92 NSCLC. For the same compound, the growth in the assay on NCI-H522 lung is 84.7%; with A549/ATCC NSCLC it was 83.6%; in the assay on 786-0 renal, 95.2%; with COLO 205 colon, 109%.

Turning to `C=C1c2nc3ccccc3n2C=C(c2ccc(Cl)cc2)N1Cc1ccc(OC)cc1`, the growth in the assay with NCI-H23 lung is 54.2%; with NCI-H226 lung it was 80.8%; with NCI-H322M lung, 101%; with HOP-62 NSCLC, 118%; with NCI-H460 lung it was 81.3%; in the assay with HOP-92 NSCLC, 77.4%. For the same compound, the growth in the assay on NCI-H522 lung was 57.3%; with A549/ATCC NSCLC, 84.5%; in the assay on 786-0 renal, 94%; with COLO 205 colon, 71.1%.

In the case of `COc1cc(-c2nn(C)nc2-c2cc3ccccc3s2)cc(OC)c1OC`, the growth with NCI-H23 lung was 30.4%; with NCI-H226 lung, 55.5%; in the assay with NCI-H322M lung, 44.9%; with HOP-62 NSCLC it was 32.7%; with NCI-H460 lung, 13%; in the assay with HOP-92 NSCLC, 64.9%. For the same compound, the growth in the assay with NCI-H522 lung is 0.184% (active); in the assay with A549/ATCC NSCLC, 23.3%; with 786-0 renal, 36.8%; with COLO 205 colon it was -14.5% (active).

Turning to `COc1cc(C2CC(=O)c3ccccc3N2)cc(OC)c1OC` (stereo not given), the growth with NCI-H23 lung is 95.7%; in the assay on NCI-H226 lung it was 82.6%; in the assay with NCI-H322M lung, 102%; in the assay with HOP-62 NSCLC, 97.6%; in the assay on NCI-H460 lung, 101%; in the assay with HOP-92 NSCLC, 92.2%. In addition, the growth in the assay with NCI-H522 lung was 54%; in the assay on A549/ATCC NSCLC, 84.6%; in the assay with 786-0 renal it was 102%; in the assay with COLO 205 colon, 113%.

For `COc1cccc(C2=NN3C(C2)c2cc(Br)cc(OC)c2OC32CCN(Cc3ccccc3)CC2)c1` (stereo not given), the growth was 95.7% with NCI-H23 lung; 85.3% in the assay on NCI-H226 lung; 103% with NCI-H322M lung; 105% in the assay with HOP-62 NSCLC; 101% in the assay on NCI-H460 lung; 111% in the assay with HOP-92 NSCLC. Further, the growth with NCI-H522 lung is 96.2%; in the assay with A549/ATCC NSCLC it was 102%; in the assay with 786-0 renal, 104%; with COLO 205 colon, 107%.

Consider `C=C1C(=O)O[C@H]2[C@H]1CC/C(C=Nc1ccc(C(F)(F)F)cc1N)=C\CC[C@@]1(C)O[C@@H]21`, for which the growth in the assay with NCI-H23 lung is 12.4%; in the assay on NCI-H226 lung, 42.5%; with NCI-H322M lung, 54%; with HOP-62 NSCLC it was 47.6%; in the assay on NCI-H460 lung it was 15.3%; in the assay with HOP-92 NSCLC it was 27%. Moreover, the growth in the assay on NCI-H522 lung was -56.6% (active); in the assay with A549/ATCC NSCLC, 59.7%; with 786-0 renal, 25%; with COLO 205 colon, -74.3% (active).

For the compound `Cc1ccc(OC(=O)c2ccc(Cl)cc2)cc1`, the growth was 99.2% in the assay on NCI-H23 lung; 97.3% in the assay on NCI-H226 lung; 98.2% in the assay on NCI-H322M lung; 84.5% in the assay on HOP-62 NSCLC; 111% in the assay with NCI-H460 lung; 100% with HOP-92 NSCLC. In addition, the growth in the assay with NCI-H522 lung is 76.1%; in the assay with A549/ATCC NSCLC, 98.4%; in the assay with 786-0 renal, 90.2%; in the assay with COLO 205 colon, 112%.

For the compound `COc1ccccc1NS(=O)(=O)c1ccc2oc(SC(C)C)nc2c1`, the growth in the assay with NCI-H23 lung is 61%; in the assay on NCI-H226 lung, 53.8%; with NCI-H322M lung, 99.7%; with HOP-62 NSCLC it was 97.3%; in the assay with NCI-H460 lung it was 77.2%; in the assay with HOP-92 NSCLC it was 79.4%. The growth is 65.6% with NCI-H522 lung, 75.9% in the assay with A549/ATCC NSCLC, 64.2% with 786-0 renal and 109% in the assay on COLO 205 colon.

The values above are taken from PubChem BioAssay (NCI).
